Assay [1] is described as follows: inhibitors of TNFa-induced NFkB p65 translocation, primary screen, imaging, HUVEC, MLSMR starter and 10KST1 sets (AID 438;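 active = inhibition above 20% together with a positive visual image hit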;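 also: compound added about 3h40 before a 20 min TNFalpha stimulation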;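 as to inhibition: signal is the nuclear over cytoplasmic p65 intensity ratio per well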). The following applies: HUVEC TNFa-induced p65 nuclear translocation; cell count: measured here: nuclei count (cytotoxicity indicator), at 2.08 µM; inhibition: at 2 µM, stronger effect = higher value, 0% TNFa-plus-vehicle, 100% no-TNFa wells.
The nature of assay [2]: inhibitors of mutant huntingtin aggregation, primary screen, imaging, exon1htt(103Q)mCFP cells, high-content imaging (AID 483;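 active = visual image review flags a hit and inhibition of aggregation exceeds 20%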;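 also: compound exposure lasted 3 days before fixation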;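 as to nuclei count: percent of the per-plate median nuclei count of sample wells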). The following applies: exon1htt(103Q)mCFP cell line, aggregate imaging, at 2 µM; inhibition of aggregation: stronger effect = higher value; nuclei count: measured here: cell count, toxicity.
Assay [3] in a line: inhibitors of E-selectin induction by TNFa, primary screen, imaging, HUVEC, immunofluorescence, MLSMR starter and 10KST1 sets (AID 487;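 active = visually confirmed hit in the image check and inhibition above 20%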;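 as to inhibition: signal is fraction of cell area covered by stained E-selectin grains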;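 as to nuclei count: 100% = median nuclei count of all wells on the same plate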). The conditions noted are these: HUVEC TNFalpha-induced E-selectin immunofluorescence imaging, at 2 µM; inhibition: stronger effect = higher value; nuclei count: measured here: cell number, toxicity.
Assay [4] in a line: DUSP6 inhibitors restoring Erk phosphorylation by chemical complementation, primary imaging in DUSP6-transfected HeLa (AID 609;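 active = compounds giving at least 50% inhibition in the cell-based MKP-3 phosphatase rescue imaging test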;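 as to inhibition: phospho-Erk level distribution per well compared with pooled transfected vehicle control wells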). The following applies: HeLa MKP-3 transfected, phospho-Erk imaging KS statistic, at 10 µM, cells stimulated with TPA for 15 min.
Assay [5] addresses Dual specificity protein phosphatase 6 (Homo sapiens) (UniProt Q16828). The description is as above. The following applies: HeLa MKP-3 transfected, phospho-Erk imaging KS statistic; at 10 µM; stronger effect = higher value; cells stimulated with TPA for 15 min.
Assay [6] addresses Voltage-gated potassium channel subunit beta-2 (Rattus norvegicus) (UniProt P62483). In words: KvBeta enzyme negative modulators, primary screen, biochemical, NADPH fluorescence (AID 622;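 active = fluorescence slope higher than the sample average by over 3 SD, cut at about -0.22 in these data, passing the limit was not always enough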;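 also: slope of raw intensity against log time taken from 70 to 1610 s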). The following applies: recombinant KvBeta, 4-cyanobenzaldehyde reduction, at 10 µM, stronger effect = higher value.
Assay [7] has the same target. In words: KvBeta positive modulators, primary screen, biochemical, NADPH fluorescence (AID 623;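 active = NADPH fluorescence slope more negative than the mean of all samples by about 3 SD, 99.7% confidence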;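 also: fluorescence intensity change per second fitted from 20 to 320 s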). The conditions noted are these: Recombinant KvBeta, NADPH fluorescence decrease slope, 10 min; at 10 µM; stronger effect = lower value.
Assay [8] concerns the target Alpha-2C adrenergic receptor (Homo sapiens) (UniProt P18825). Description: modulators of alpha2C/GIRK thallium flux, primary screen, cell-based, HEK293 alpha2C/GIRK1/2 (AID 624;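 active = fluorescence slope after compound addition differing from the mean of all screened samples at 99.7% confidence, in either direction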;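 also: slope of fluorescence ratio to pre-addition baseline per second over 15 to 24 s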). The following applies: thallium flux BTC fluorescence, at 10 µM, actives lie on both sides.
Assay [9] can be described thus: inhibitors of larval lipid processing in zebrafish, primary screen, whole organism, PED6 fluorescence, gall bladder and intestine (AID 686;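 active = a full or partial loss of lipid-probe fluorescence in the fish gall bladder, intestine or both, judged by eye; inactive = no fluorescence loss, or compound toxic to the fish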;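 also: larvae 5 to 7 days old with five fish per well; signal comes from phospholipase A2 cleavage of quenched PED6 carried via bile; overnight exposure to compound and PED6 before scoring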). The conditions noted are these: Zebrafish larvae PED6 lipid processing, fluorescence scoring; screened at 20 µM (by protocol).
Assay [10] is described as follows: inhibitors of Chlamydomonas gravitaxis, primary screen, whole organism, Chlamydomonas reinhardtii, WT vs cilia-less mutant, absorbance, 96-well (AID 463189).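 Also: 0% = wild type cc124 cells in DMSO and 100% = ciliumless bld1 mutant cells.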 The conditions noted are these: OD600 absorbance, 2 days, at 10 µM, stronger effect = higher value.
The nature of assay [11]: inhibitors of Sendai virus-induced IRF3 signaling, primary screen, TLR/RLR signaling modifier project, cell-based, Sendai virus stimulus, luciferase, 10K MLSCN set (AID 602276;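 active = inhibition at or above 50% at 10 µM; inactive = inhibition below 50%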;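 also: firefly luciferase from ISG56 promoter only with Renilla not read in this screen; 0% = Sendai virus plus DMSO and 100% = medium plus DMSO without virus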). The conditions noted are these: HEK293 RL24 IRF3 luciferase reporter, at 10 µM, stronger effect = higher value. A general note: Reporter assays use an easily measured gene product as a stand-in for the process of interest.

The nature of assay [12]: inhibitors of poly I:C-induced TLR3 signaling, primary screen, cell-based, poly I:C stimulus, luciferase, 10K MLSCN set (AID 602277;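 active = inhibition of the reporter signal at or above 50%; inactive = inhibition below 50%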). The conditions noted are these: HEK293-TLR3 RL24 IRF3 luciferase reporter, at 10 µM, stronger effect = higher value.
[13] abbreviates: measured here: cell density z-score.
The mark [14] stands for this setting: measured here: nuclear c-Myc green intensity z-score.
The mark [15] stands for this setting: measured here: nuclear pErk red intensity z-score, stronger effect = higher value.

Structures are written as SMILES. Several values for one entry are separate records, joined by “and”; a condition that tells them apart may be missing. Equal values may be shown once. Activity calls are given as the source filed them.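 The calls were made as follows, unless noted: active = inhibition at or above 50% relative to wild type and mutant plate controls; inactive = inhibition below 50%.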

The record followed here is PubChem BioAssay.

Sequence of Voltage-gated potassium channel subunit beta-2 (Rattus norvegicus) (P62483 whole entry, looked up): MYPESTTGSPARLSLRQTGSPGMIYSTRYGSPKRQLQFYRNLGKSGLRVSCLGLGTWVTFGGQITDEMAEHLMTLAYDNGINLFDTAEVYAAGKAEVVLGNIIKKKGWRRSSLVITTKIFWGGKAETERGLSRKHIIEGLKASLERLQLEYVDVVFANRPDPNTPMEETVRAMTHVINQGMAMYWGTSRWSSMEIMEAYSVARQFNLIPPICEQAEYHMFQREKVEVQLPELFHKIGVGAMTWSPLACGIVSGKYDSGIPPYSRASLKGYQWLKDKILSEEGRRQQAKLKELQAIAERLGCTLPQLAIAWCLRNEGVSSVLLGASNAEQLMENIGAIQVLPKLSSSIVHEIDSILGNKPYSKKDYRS
Sequence of Alpha-2C adrenergic receptor (Homo sapiens) (P18825 whole entry, looked up): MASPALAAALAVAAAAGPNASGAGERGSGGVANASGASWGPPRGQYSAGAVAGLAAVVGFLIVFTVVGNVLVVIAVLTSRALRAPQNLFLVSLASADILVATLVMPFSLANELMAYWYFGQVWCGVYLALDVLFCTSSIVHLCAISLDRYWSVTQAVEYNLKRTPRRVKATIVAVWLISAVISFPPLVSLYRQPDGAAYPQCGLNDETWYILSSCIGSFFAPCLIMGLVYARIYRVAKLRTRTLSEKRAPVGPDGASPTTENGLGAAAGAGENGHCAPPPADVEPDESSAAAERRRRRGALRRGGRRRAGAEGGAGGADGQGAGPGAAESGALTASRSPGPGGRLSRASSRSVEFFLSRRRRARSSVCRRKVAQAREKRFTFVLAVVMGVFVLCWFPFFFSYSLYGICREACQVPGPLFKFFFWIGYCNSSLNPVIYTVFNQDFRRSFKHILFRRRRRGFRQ
Sequence of Dual specificity protein phosphatase 6 (Homo sapiens) (Q16828 whole entry, looked up): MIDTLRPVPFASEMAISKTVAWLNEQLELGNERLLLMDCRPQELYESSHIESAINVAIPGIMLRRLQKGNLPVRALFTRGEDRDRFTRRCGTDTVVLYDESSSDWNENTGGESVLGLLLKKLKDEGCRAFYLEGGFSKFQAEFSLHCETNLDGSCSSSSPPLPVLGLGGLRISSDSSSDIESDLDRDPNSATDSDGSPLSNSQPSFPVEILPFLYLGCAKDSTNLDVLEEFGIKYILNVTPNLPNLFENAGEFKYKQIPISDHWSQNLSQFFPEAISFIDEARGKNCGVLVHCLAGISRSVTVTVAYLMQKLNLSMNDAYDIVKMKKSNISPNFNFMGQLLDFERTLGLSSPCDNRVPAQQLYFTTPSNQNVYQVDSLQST

Broadly, the inhibition is the drop in the measured response relative to a control, in per cent. On to `CCC(c1c(C)n(C)n(-c2ccccc2)c1=O)c1c(C)n(C)n(-c2ccccc2)c1=O`, for which the cell count in [1] worked out at 550. In addition, the inhibition was -4.3% (inactive) in [1]; -51.3% (inactive) in assay [3]; 3.66% (inactive) in assay [5]; 5% (inactive) in assay [10]; 17.6% (inactive) in [11]; 17.1% (inactive) in [12]. In addition, in [2], the inhibition of aggregation was 27.5% (inactive). For the same compound, the nuclei count is 89.2% in assay [2] and 125% in assay [3]. Besides, the z-score is -0.849 in assay [4] (setting [13]), -0.188 in [4] (setting [14]) and -0.348 in assay [4] (setting [15]). Besides, the fluorescence slope in assay [6] is -0.488 (inactive). The NADPH fluorescence slope in [7] was -0.000154 (inactive). Besides, the slope in assay [8] was 0.00494 (inactive). Besides, in assay [9], the result was inactive.
Take `CC(C)N=c1cc2n(-c3ccc(Cl)cc3)c3ccccc3nc-2cc1Nc1ccc(Cl)cc1`: the cell count in assay [1] came to 636. The inhibition is -2.8% (inactive) in assay [1]; -163% (inactive) in [3]; -0.493% (inactive) in [5]; 157% (active) in assay [10]; -7.35% (inactive) in [11]; 33.1% (inactive) in [12]. Further, in [2], the inhibition of aggregation was -9.9% (inactive). Besides, the nuclei count came to 102% in assay [2] and 126% in assay [3]. The z-score is -0.698 in assay [4] (setting [13]), -0.296 in assay [4] (setting [14]) and 0.758 in assay [4] (setting [15]). In addition, the fluorescence slope in assay [6] is -0.535 (inactive). The NADPH fluorescence slope in [7] was -1.6e-05 (inactive). Besides, in assay [8], the slope is 0.00125 (inactive). For the same compound, the outcome in assay [9] was “active; weak signal in gallbladder and intestine”.
With `N=c1nc(N2CCCCC2)cc(N)n1O`, the cell count in [1] is 660. The inhibition in [1] is 0.9% (inactive); in assay [3], -58.5% (inactive); in assay [5], 25.7% (inactive); in [10] it was 1.56% (inactive) and -3.08% (inactive); in [11] it was 9.96% (inactive); in assay [12] it was 34.6% (inactive). Also, the inhibition of aggregation in assay [2] is -1.2% (inactive). The values for the nuclei count in assay [2] and in [3] were 114% and 138%, respectively. The z-score in assay [4] (setting [13]) was -0.689; in assay [4] (setting [14]) it was -0.0187; in assay [4] (setting [15]), 0.315. Also, the fluorescence slope in assay [6] was -0.46 (inactive). The NADPH fluorescence slope in assay [7] is -6e-05 (inactive). The slope in assay [8] was 0.00444 (inactive). Further, in assay [9], the outcome was inactive.
Regarding `N=c1c[n+](N2CCOCC2)[n-]o1`, in assay [1], the cell count was 605. Further, the inhibition in assay [1] was -7.1% (inactive); in assay [3], -109% (inactive); in [5], -8.38% (inactive); in [10], 5.26% (inactive) and -2.73% (inactive); in assay [11], 19.5% (inactive); in assay [12], 43.7% (inactive). The inhibition of aggregation in [2] was 4.6% (inactive). Also, the values for the nuclei count in assay [2] and in assay [3] were 86.9% and 139%, respectively. Moreover, the z-score was 0.144 in assay [4] (setting [13]), -0.44 in assay [4] (setting [14]) and 0.201 in [4] (setting [15]). Besides, the fluorescence slope in [6] is -0.496 (inactive). The NADPH fluorescence slope in assay [7] was -5.7e-05 (inactive). Besides, the slope in assay [8] is 0.00445 (inactive). The result in assay [9] was inactive.
Regarding `COc1ccc2cnn(-c3ccccc3C)c(=O)c2c1OC`, the cell count in assay [1] was determined as 613. Moreover, the inhibition in assay [1] was -6.2% (inactive); in [3], -124% (inactive); in assay [5] it was -6.48% (inactive); in assay [10], 9.21% (inactive); in [11], 9.25% (inactive); in assay [12], 5.14% (inactive). The inhibition of aggregation in [2] was 1.9% (inactive). Moreover, the nuclei count in assay [2] is 116%; in assay [3], 157%. Also, the z-score in assay [4] (setting [13]) was 0.481; in [4] (setting [14]), 0.125; in [4] (setting [15]) it was 1.16. The fluorescence slope in [6] is -0.372 (inactive). In assay [7], the NADPH fluorescence slope was -3.7e-05 (inactive). Further, the slope in assay [8] is 0.00535 (inactive). In addition, the call in assay [9] was inactive.
Regarding `Cc1csc(NC(=O)CSc2nsc(SCC(=O)Nc3nc(C)cs3)c2C#N)n1`, in [1], the cell count amounted to 655. In addition, the inhibition in [1] is -10.4% (inactive); in assay [3], -15.8% (inactive); in assay [5], 6.51% (inactive); in assay [10], 2.21% (inactive); in assay [11], -8.75% (inactive); in [12], -83.6% (inactive). The inhibition of aggregation in assay [2] is 12.2% (inactive). The nuclei count in [2] came to 105%; in assay [3] it was 141%. The values for the z-score in assay [4] (setting [13]), in assay [4] (setting [14]) and in assay [4] (setting [15]) were -1.33, 0.375 and -0.579, respectively. Further, in assay [6], the fluorescence slope is -0.37 (inactive). For the same compound, in assay [7], the NADPH fluorescence slope is -3.7e-05 (inactive). Further, the slope in [8] is 0.00462 (inactive). For the same compound, the call in assay [9] was inactive.
As to `CC(=O)O[C@]1(C(C)=O)CC[C@H]2[C@@H]3C=C(C)C4=CC(=O)CC[C@]4(C)[C@H]3CC[C@@]21C`, in assay [1], the cell count turned out to be 697. Moreover, the inhibition in [1] is -4.5% (inactive); in [3], -91% (inactive); in assay [5], 7.39% (inactive); in [10], 1.32% (inactive); in assay [11] it was 15.7% (inactive); in assay [12], 41% (inactive). The inhibition of aggregation in assay [2] is -13.2% (inactive). Also, the values for the nuclei count in assay [2] and in assay [3] were 103% and 125%, respectively. The z-score in [4] (setting [13]) is 0.989; in assay [4] (setting [14]), -0.815; in [4] (setting [15]) it was -0.896. Further, the fluorescence slope in [6] is -0.492 (inactive). The NADPH fluorescence slope in assay [7] was -2e-05 (inactive). Further, the slope in assay [8] is 0.00287 (inactive). Also, in assay [9], the outcome was inactive.
In the case of `CCc1ccccc1NC(=O)CSC1=C(C#N)C(c2ccc(O)c(OC)c2)C2=C(CCCC2=O)N1` (stereo not given), the cell count in assay [1] is 554. The inhibition is -8.4% (inactive) in assay [1]; -146% (inactive) in assay [3]; 13.2% (inactive) in assay [5]; 22.1% (inactive) in [10]; 18.6% (inactive) in assay [11]; 20% (inactive) in [12]. The inhibition of aggregation in [2] is -29.5% (inactive). Further, the nuclei count amounted to 109% in assay [2] and 137% in [3]. For the same compound, the z-score in assay [4] (setting [13]) is -0.0849; in [4] (setting [14]), -0.0258; in assay [4] (setting [15]), 0.52. In addition, the fluorescence slope in [6] is -0.422 (inactive). Also, in assay [7], the NADPH fluorescence slope was -3.5e-05 (inactive). In addition, in [8], the slope is 0.00571 (inactive). The call in assay [9] was inactive.
`CN(C)[C@@H]1C(=O)C(C(N)=O)=C(O)[C@@]2(O)C(=O)C3=C(O)c4c(O)ccc(Cl)c4[C@@H](O)[C@H]3C[C@@H]12`: in assay [1], the cell count was found to be 524. Besides, the inhibition in [1] was -3% (inactive); in [3], -35.1% (inactive); in [5], 9.37% (inactive); in assay [10] it was 54.1% (active) and 88% (active); in assay [11], 17.1% (inactive); in assay [12] it was 24.2% (inactive). For the same compound, in [2], the inhibition of aggregation was 77.8% (active). The figures for the nuclei count in assay [2] and in assay [3] were 96.8% and 93%, respectively. For the same compound, the z-score was 0.892 in assay [4] (setting [13]), 0.579 in assay [4] (setting [14]) and -1.42 in [4] (setting [15]). For the same compound, in assay [6], the fluorescence slope was -0.537 (inactive). Further, the NADPH fluorescence slope in assay [7] is -2.5e-05 (inactive). Moreover, in assay [8], the slope was 0.00572 (inactive). Also, the outcome in assay [9] is “active; no signal in intestine only”.
On to `COC(=O)Nc1nc2ccc(Sc3ccccc3)cc2[nH]1`, for which the cell count in assay [1] amounted to 678. Moreover, the inhibition in [1] is 4.6% (inactive); in assay [3], -3.1% (inactive); in assay [5] it was -5.24% (inactive); in [10], -5.89% (inactive); in [11] it was 43% (inactive); in [12], -12.9% (inactive). For the same compound, in [2], the inhibition of aggregation was 9.4% (inactive). The nuclei count in [2] turned out to be 103%; in assay [3] it was 76.4%. Moreover, the z-score in assay [4] (setting [13]) is -0.13; in assay [4] (setting [14]), 0.104; in [4] (setting [15]) it was -0.162. For the same compound, the fluorescence slope in assay [6] is -0.475 (inactive). In addition, the NADPH fluorescence slope in assay [7] is -5.5e-05 (inactive). Also, in assay [8], the slope is 0.00514 (inactive). In addition, in assay [9], the call was inactive.
